The supplement of paper PMC11732987, “Enantioselective OTUD7B fragment discovery through chemoproteomics screening and high-throughput optimisation” (Communications Chemistry, 2025)

What was measured:
Assay in all cases: log2 ratio of Biotin-Ahx-Ub-VS probe labelling (fragment/DMSO); higher = less target engagement (more negative = stronger competition), active = hit call of the paper (q ≤ 0.05, log2 ratio ≤ -1)
Conditions in all cases: compound concentration: 200 uM; treatment time: 3 h
ALG13 = molecular target: T1, ALG13 (UniProt Q9NP73)
T1 sequence (whole entry): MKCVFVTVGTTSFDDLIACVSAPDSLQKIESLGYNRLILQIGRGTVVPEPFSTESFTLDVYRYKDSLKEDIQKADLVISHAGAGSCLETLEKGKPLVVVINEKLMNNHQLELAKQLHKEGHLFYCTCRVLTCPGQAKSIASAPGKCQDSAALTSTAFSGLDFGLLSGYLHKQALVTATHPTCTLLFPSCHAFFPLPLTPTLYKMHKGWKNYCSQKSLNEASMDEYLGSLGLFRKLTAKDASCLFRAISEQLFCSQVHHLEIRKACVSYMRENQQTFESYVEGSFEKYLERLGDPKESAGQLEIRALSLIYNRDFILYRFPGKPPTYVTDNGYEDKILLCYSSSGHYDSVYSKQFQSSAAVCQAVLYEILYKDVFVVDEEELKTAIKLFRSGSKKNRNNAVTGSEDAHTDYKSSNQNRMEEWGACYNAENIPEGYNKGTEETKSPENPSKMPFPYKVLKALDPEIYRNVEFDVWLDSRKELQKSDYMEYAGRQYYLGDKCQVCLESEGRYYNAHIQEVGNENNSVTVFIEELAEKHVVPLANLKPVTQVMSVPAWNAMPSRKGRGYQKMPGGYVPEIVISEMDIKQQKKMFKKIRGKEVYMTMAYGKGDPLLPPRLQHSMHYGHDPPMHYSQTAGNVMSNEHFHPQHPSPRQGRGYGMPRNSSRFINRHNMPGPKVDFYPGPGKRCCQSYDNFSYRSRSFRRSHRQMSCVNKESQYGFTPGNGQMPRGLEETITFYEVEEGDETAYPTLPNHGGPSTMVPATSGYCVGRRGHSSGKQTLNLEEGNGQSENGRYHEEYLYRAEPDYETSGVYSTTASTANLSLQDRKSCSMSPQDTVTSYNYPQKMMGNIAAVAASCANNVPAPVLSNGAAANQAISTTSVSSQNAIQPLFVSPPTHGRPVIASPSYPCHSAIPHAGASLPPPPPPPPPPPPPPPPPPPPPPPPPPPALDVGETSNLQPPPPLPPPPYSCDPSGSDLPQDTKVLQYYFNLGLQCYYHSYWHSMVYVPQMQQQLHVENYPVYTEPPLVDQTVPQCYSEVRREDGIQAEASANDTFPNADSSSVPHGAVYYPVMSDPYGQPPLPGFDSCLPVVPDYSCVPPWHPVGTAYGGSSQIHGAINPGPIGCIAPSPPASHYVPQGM
Procedure, shortened: (§1)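 HEK293T lysate (495 µg per sample, in Tris/CHAPS/IGEPAL buffer with protease inhibitors) was exposed in triplicate for 3 h to fragment at 200 µM or to vehicle, then to Biotin-Ahx-Ub-VS at 0.5 µM final for 1 h. Labelled DUBs were enriched on NeutrAvidin, digested with LysC and trypsin, and analysed by diaPASEF LC-MS/MS. Spectronaut label-free quantities were normalised to the global median, and values are average log2 ratios of fragment over vehicle from an unpaired t-test. Only proteins with ≥2 unique peptides were used.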

ATXN3 = ATXN3 (UniProt P54252)
Procedure, shortened: as §1

BAP1 = molecular target: T2, BAP1 (UniProt Q92560)
T2 sequence (whole entry): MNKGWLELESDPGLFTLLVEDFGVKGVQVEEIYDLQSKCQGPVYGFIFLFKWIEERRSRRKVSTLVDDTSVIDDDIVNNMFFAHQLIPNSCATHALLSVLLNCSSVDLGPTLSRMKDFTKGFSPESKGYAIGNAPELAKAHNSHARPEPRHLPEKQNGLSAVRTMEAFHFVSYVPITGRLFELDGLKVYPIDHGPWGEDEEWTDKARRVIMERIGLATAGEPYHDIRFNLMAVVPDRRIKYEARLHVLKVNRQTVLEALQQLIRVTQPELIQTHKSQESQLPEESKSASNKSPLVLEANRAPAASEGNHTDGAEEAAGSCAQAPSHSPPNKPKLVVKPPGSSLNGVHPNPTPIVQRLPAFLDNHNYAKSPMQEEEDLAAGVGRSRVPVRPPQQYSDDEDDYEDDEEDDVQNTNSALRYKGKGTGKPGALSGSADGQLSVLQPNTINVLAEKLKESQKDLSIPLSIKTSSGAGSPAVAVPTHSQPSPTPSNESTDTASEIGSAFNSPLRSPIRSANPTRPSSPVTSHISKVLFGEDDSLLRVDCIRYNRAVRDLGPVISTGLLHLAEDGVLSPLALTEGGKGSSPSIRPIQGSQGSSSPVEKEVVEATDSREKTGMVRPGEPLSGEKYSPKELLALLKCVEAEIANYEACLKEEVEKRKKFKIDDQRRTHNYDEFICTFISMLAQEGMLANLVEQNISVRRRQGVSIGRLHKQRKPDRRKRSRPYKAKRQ
Procedure, shortened: as §1

EIF3F = EIF3F (UniProt O00303)
Procedure, shortened: as §1

EIF3H = EIF3H (UniProt O15372)
Procedure, shortened: as §1

FAM105A = molecular target: T3, FAM105A (UniProt Q9NUU6)
T3 sequence (whole entry): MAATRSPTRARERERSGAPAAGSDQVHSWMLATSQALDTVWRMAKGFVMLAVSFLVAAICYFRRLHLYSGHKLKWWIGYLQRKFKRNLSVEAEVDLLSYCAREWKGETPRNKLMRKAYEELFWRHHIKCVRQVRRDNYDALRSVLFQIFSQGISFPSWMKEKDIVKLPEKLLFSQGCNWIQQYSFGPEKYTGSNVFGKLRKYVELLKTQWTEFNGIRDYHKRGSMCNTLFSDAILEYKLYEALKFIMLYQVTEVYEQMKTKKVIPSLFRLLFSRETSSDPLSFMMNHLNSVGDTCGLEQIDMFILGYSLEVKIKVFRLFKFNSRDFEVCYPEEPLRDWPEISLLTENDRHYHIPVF
Procedure, shortened: as §1

OTUB1 = OTUB1 (UniProt Q96FW1)
Procedure, shortened: as §1

OTUD4 = molecular target: T4, OTUD4 (UniProt Q01804)
T4 sequence (whole entry): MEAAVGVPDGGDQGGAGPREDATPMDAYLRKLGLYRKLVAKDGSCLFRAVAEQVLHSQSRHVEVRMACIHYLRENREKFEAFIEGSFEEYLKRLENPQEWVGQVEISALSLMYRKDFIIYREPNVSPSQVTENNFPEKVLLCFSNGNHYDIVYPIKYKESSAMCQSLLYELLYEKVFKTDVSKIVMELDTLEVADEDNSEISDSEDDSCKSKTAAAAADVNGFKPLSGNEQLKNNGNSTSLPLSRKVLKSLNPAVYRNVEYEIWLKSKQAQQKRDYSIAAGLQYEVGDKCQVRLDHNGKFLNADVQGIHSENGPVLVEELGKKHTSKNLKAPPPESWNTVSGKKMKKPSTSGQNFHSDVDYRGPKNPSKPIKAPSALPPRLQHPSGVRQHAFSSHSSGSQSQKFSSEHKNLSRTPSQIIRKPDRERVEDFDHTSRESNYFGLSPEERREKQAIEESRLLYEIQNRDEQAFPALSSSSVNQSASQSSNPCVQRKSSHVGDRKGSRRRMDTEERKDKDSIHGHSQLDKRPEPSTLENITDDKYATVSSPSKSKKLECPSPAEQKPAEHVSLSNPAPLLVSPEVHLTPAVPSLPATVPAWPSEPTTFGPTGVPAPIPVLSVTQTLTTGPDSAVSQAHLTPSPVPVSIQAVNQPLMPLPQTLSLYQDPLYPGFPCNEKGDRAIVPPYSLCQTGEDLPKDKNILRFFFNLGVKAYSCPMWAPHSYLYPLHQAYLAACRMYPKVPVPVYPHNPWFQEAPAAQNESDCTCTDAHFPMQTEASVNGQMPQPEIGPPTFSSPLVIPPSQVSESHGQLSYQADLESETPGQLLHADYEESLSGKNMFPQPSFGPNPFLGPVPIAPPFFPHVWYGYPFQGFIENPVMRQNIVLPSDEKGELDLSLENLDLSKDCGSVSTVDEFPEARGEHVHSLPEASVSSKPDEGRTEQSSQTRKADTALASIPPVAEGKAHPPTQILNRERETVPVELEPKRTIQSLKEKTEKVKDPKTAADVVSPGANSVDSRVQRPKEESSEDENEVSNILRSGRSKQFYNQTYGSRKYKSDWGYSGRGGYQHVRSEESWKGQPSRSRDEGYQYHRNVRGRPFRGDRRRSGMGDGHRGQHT
Procedure, shortened: as §1

OTUD5 = molecular target: T5, OTUD5 (UniProt Q96G74)
T5 sequence (whole entry): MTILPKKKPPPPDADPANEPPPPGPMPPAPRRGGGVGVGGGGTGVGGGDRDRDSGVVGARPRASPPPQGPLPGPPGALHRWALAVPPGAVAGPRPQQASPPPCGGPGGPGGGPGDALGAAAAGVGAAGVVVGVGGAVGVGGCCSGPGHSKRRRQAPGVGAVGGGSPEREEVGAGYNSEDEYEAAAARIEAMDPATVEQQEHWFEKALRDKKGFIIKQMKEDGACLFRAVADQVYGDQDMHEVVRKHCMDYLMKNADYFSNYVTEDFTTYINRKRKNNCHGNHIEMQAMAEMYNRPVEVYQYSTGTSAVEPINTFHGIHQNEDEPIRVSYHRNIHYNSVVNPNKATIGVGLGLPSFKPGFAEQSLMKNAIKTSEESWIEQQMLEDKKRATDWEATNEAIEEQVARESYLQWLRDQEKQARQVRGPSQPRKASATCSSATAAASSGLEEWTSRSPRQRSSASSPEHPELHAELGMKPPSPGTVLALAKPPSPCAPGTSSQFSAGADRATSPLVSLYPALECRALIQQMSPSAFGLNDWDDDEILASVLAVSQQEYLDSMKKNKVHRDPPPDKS
Procedure, shortened: as §1

Measured: log2 ratio of Biotin-Ahx-Ub-VS probe labelling

Chain of OTUB1 (Q96FW1 whole entry): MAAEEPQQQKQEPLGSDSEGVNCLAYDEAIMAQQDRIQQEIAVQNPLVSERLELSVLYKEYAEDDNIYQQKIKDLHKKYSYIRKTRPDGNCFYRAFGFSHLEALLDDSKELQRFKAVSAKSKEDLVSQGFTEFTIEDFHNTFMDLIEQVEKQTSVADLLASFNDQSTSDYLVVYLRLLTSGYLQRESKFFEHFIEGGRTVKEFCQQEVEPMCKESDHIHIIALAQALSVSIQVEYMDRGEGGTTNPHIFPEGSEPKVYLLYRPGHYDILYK
Chain of ATXN3 (P54252 whole entry): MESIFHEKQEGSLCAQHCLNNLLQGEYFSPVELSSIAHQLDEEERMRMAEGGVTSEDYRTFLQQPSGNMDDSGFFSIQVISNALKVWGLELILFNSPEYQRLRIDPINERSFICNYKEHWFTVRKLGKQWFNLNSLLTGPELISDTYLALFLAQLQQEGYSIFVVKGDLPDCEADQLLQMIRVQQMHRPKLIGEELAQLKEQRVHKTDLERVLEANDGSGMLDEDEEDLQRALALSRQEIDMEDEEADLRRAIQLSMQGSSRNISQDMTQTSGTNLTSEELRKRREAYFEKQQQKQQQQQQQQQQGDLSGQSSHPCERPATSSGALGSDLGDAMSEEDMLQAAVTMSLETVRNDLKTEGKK
Chain of EIF3F (O00303 whole entry): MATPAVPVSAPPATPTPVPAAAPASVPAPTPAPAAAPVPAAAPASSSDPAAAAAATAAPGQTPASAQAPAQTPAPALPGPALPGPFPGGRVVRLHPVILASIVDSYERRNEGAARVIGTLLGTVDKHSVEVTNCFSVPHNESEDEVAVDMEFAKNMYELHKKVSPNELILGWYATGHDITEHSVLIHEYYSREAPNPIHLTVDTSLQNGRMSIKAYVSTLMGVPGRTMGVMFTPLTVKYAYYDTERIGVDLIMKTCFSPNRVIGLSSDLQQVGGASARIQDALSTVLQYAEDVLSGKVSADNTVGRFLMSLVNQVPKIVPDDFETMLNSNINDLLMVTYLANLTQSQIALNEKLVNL
Chain of EIF3H (O15372 whole entry): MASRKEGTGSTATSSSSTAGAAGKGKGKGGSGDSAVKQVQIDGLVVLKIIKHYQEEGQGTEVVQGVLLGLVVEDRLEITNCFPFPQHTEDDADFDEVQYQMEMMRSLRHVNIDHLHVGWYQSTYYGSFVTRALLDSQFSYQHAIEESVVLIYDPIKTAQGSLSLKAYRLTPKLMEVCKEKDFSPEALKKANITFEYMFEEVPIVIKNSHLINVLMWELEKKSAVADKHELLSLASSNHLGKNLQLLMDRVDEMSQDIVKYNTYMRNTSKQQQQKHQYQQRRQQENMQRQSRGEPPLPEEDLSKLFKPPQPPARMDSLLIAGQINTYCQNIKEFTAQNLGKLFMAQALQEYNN

NC(=O)C1CCCCN1C(=O)CCl (centres undefined)
inactive: ALG13 0.0736 | ATXN3 -0.889 | BAP1 -0.748 | EIF3F 0.103 | EIF3H 0.0122 | FAM105A -0.18 | OTUB1 -0.182 | OTUD4 -0.464 | OTUD5 -0.638
